The values that follow come from PubChem BioAssay (NCI).

This is part of a sample that, as a whole, favours compounds with a hit. Of some 83,000 tested, about 20% had one in any assay.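 Each cell line was grown in a 96-well plate and treated with one concentration of compound for 48 hours. Values below 10 were considered active.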 A number with no mark means an inactive call. The source made the active and inactive calls.

Common to all, as to assay: NCI-60 one-dose screen, 48 h (100 = growth as untreated, 0 = no growth, -100 = all killed)
Common to all, as to details: 10 µM unless noted

Experiment [1] concerns SK-MEL-2 melanoma.
The test system of experiment [2] is EKVX NSCLC.
The test system of experiment [3] is SN12C renal.
The subject of experiment [4] is UO-31 renal.
Experiment [5] deals with TK-10 renal.
The subject of experiment [6] is ACHN renal.
For experiment [7], the system named is CAKI-1 renal.
Experiment [8] has as its system A498 renal.
Experiment [9] concerns CCRF-CEM leukemia.
In experiment [10] the test system is MOLT-4 leukemia.
For experiment [11], the system named is SR leukemia.
In experiment [12] the test system is RPMI-8226 leukemia.
Experiment [13] deals with OVCAR-8 ovarian.
The test system of experiment [14] is OVCAR-5 ovarian.
For experiment [15], the system named is OVCAR-4 ovarian.
Experiment [16] concerns SK-OV-3 ovarian.
Experiment [17] relates to IGROV1 ovarian.
Experiment [18] deals with OVCAR-3 ovarian.
The subject of experiment [19] is HS 578T breast.
Experiment [20] has as its system NCI/ADR-RES ovarian.

For `COc1cc(C2C=C(c3cccc(NC(C)=O)c3)Nc3ncnn32)cc(OC)c1OC` (centres undefined), the growth in experiment [1] was 64.9%; in experiment [2], 37.2%; in experiment [3], 32.9%; in experiment [4], 59.6%; in [5], 4.84% (active); in experiment [6] it was 52.8%. Moreover, the growth was -10.6% (active) in experiment [7]; 1.13% (active) in [8]; 11.5% in experiment [9]; 9.75% (active) in experiment [10]; -5.94% (active) in [11]; 19% in experiment [12]. Moreover, the growth in experiment [13] is 24.3%; in [14], 34.8%; in experiment [15] it was 59.8%; in [16], 35.5%; in experiment [17], 30.4%; in [18], -40.5% (active). Further, the growth is 19% in experiment [19] and 76.1% in [20].
As to `CC1(C)CC(=O)c2c(ccc(C(=O)C[C@H](N)CO)c2N)O1`, the growth is 36.8% in experiment [1]; 80% in [2]; 32.6% in [3]; 43.4% in experiment [4]; 79.4% in experiment [5]; 46.2% in [6]. The growth in experiment [7] was 20.3%; in experiment [8] it was -16.8% (active); in experiment [9], 17.7%; in experiment [10] it was 38.5%; in experiment [11], 16.7%; in experiment [12] it was 13%. Further, the growth in experiment [13] is 32.4%; in experiment [14], 64.2%; in experiment [15] it was 69.8%; in [17] it was 34.7%; in experiment [18] it was 7.02% (active); in experiment [19], 82.4%. Also, the growth in [20] was 70.5%.
Take `Cc1c2c(cn1Cc1ccccc1)CCc1cn(C)nc1-2`: the growth was 114% in experiment [1]; 73.2% in experiment [2]; 87% in [3]; 68.6% in [4]; 107% in [5]; 80.3% in experiment [6]. Besides, the growth in experiment [7] is 58.8%; in experiment [8], 97.5%; in experiment [9] it was 74.4%; in experiment [10] it was 69.7%; in experiment [11] it was 53.2%; in [12], 40.9%. Also, the growth was 86.5% in experiment [13], 55.4% in experiment [15], 108% in experiment [16] and 102% in experiment [17].
Take `O=C(O)C1C[C@](O)(c2ccc(F)cc2)[C@@H](c2ccc(F)cc2)O1` (some centres undefined): the growth in [1] was 102%; in [2] it was 105%; in experiment [3] it was 116%; in experiment [4] it was 78.5%; in [5], 108%; in experiment [6], 116%. The growth was 40.5% in experiment [7]; 156% in experiment [8]; 82.4% in experiment [9]; 97.2% in experiment [10]; 73.8% in [11]; 69.1% in [12]. In addition, the growth in experiment [13] is 95.1%; in experiment [14], 90.8%; in experiment [15], 107%; in experiment [16], 97.5%; in experiment [17], 71.8%; in experiment [19] it was 124%. Also, the growth in experiment [20] was 96.5%.
Regarding `CCN(CC)CCCNC(=O)c1ccc(N)cc1O`, the growth in experiment [1] was 100%; in experiment [2], 103%; in [3], 101%; in experiment [4], 69.7%; in [5] it was 106%; in experiment [6], 98.3%. Also, the growth is 106% in experiment [7]; 56.2% in [8]; -32.8% (active) in [9]; 91% in [10]; 98.3% in [11]; 94.7% in [12]. Also, the growth in experiment [14] is 98.9%; in experiment [15], 118%; in experiment [16], 105%; in experiment [17], 91.8%; in experiment [19], 98.4%; in experiment [20], 96.1%.
Consider `COc1cc2c(O)n(CCCn3ccnc3)c3c4cnc5cccc(c(=O)c3c2cc1OC)c54`, for which the growth is 71% in [1]; 49.6% in [2]; 19.2% in experiment [3]; 64.7% in experiment [4]; 92.7% in experiment [5]; 27.2% in experiment [6]. Also, the growth in [7] is 66.4%; in experiment [8], 21.5%; in experiment [9], 11%; in experiment [10], 4.13% (active); in [11], 25%; in experiment [12], 19.4%. In addition, the growth in experiment [13] was 35.3%; in [14], 83.1%; in experiment [15], 50.9%; in experiment [17] it was 46.2%; in experiment [18] it was 44.7%; in experiment [19], 73.8%. For the same molecule, in experiment [20], the growth was 98.3%.
As to `CC12CC(C#N)CCC1O2` (centres undefined), the growth in experiment [1] is 116%; in experiment [2], 120%; in [3] it was 105%; in experiment [4], 96%; in experiment [5], 119%; in experiment [6] it was 101%. For the same molecule, the growth was 111% in [7]; 121% in [8]; 92.4% in experiment [9]; 96.2% in experiment [10]; 98.9% in experiment [11]; 106% in experiment [12]. Further, the growth in [13] was 105%; in experiment [14], 105%; in experiment [16], 115%; in [17], 99.2%; in experiment [18], 117%; in experiment [19], 105%. Also, the growth in experiment [20] was 115%.
As to `COc1cc(C(=O)Nc2cc(O)c(CC=C(C)C)c(O)c2)cc2c1O[C@]1(C)CC[C@@H](O)C(C)(C)[C@H]1C2`, the growth is 12.9% in [1]; 36.6% in experiment [2]; 64.6% in [3]; -1.4% (active) in experiment [4]; 33.2% in experiment [5]; 26.4% in experiment [6]. The growth in experiment [7] is 9.89% (active); in [8], 16.7%; in experiment [9], 2.18% (active); in [10] it was -15.7% (active); in experiment [11], 14.2%; in [12], -24.3% (active). Also, the growth in experiment [13] was 31.3%; in experiment [14], 53%; in experiment [15] it was 58.6%; in experiment [16], 16.5%; in [18], 27.7%; in experiment [19], 10.3%. For the same molecule, the growth in experiment [20] is 81.3%.
